According to the supplement of paper PMC10105736:
Values without a mark were called inactive.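 The calls were made as follows: active = MAPPIT score above the 99th percentile of random reference set scores in the same batch; inactive = at or below it.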

Test system: sim
Assay: MAPPIT interaction score (arbitrary units); higher = stronger binary interaction signal, active = hit call of the paper
Settings: MAPPIT configuration: N-C; pair source set: Lit-BM-16
Description: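 MAPPIT in HEK293T cells: Drosophila bait and prey ORFs (from the FlyBi ORF collection) were co-transfected in quadruplicate, with two wells stimulated by erythropoietin. Interaction-dependent JAK-STAT activation was read out with a STAT-responsive firefly luciferase reporter. Positive calls use the 99th percentile of random reference set (RRS) scores within each batch […]. Batches Dvs01 and Dvs02 used the N-N configuration and Dvs04 the N-C configuration. Pairs come from FlyBi screens, CuraGen, DPiM, Finley Y2H, Lit-BM-16, Lit-BS-16 and RRS.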
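Also: HEK293T cells with Epo stimulation, STAT-responsive firefly luciferase reporter, fold induction versus unstimulated cells divided by the larger fold induction of two negative controls lacking either bait or prey.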

tgo, sequence (chain, as listed by the source): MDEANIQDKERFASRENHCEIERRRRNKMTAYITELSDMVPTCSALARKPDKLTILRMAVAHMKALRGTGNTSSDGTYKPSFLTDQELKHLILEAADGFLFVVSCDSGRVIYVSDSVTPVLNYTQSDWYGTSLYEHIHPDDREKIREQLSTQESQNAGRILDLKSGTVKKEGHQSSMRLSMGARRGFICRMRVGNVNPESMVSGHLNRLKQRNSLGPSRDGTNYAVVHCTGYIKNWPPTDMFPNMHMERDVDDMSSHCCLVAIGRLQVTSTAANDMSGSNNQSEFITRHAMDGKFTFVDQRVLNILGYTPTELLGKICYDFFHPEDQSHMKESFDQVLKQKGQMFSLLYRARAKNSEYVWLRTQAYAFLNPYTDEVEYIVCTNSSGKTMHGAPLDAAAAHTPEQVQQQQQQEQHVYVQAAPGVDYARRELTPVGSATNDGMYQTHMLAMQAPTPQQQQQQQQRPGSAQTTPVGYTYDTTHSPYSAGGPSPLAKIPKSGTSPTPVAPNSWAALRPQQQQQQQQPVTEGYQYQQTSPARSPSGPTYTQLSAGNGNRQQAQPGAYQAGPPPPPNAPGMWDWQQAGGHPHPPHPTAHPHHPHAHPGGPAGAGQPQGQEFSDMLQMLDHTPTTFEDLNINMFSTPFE

**Q.** Which MAPPIT interaction score does the source give for tgo here?
**A.** 2.23

Same assay, conditions: MAPPIT configuration: N-N; pair source set: Lit-BM-16

**Q.** Which MAPPIT interaction score does the source give for tgo here?
**A.** 1.37
